The panel holds about 83,000 compounds, 20% with a hit somewhere; the sample as a whole holds those more often.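 Treatment: one concentration, 48 hours, 96-well format. Scoring: percent growth, with anything below 10 considered active.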 Activity calls are given as the source filed them.
Tests used:
Experiment in all cases: NCI-60 one-dose screen, 48 h (100 = growth as untreated, 0 = no growth, -100 = all killed)
Settings in all cases: 10 µM unless noted
NCI-H23 lung = system: NCI-H23 lung
NCI-H226 lung = system: NCI-H226 lung
NCI-H322M lung = system: NCI-H322M lung
HOP-62 NSCLC = system: HOP-62 NSCLC
NCI-H460 lung = system: NCI-H460 lung
HOP-92 NSCLC = system: HOP-92 NSCLC
NCI-H522 lung = system: NCI-H522 lung
A549/ATCC NSCLC = system: A549/ATCC NSCLC
786-0 renal = system: 786-0 renal
COLO 205 colon = system: COLO 205 colon
DU-145 prostate = system: DU-145 prostate
K-562 leukemia = system: K-562 leukemia
MALME-3M melanoma = system: MALME-3M melanoma
MDA-MB-231 breast = system: MDA-MB-231 breast
RXF 393 renal = system: RXF 393 renal
SF-268 CNS = system: SF-268 CNS
SF-295 CNS = system: SF-295 CNS
SF-539 CNS = system: SF-539 CNS
UACC-257 melanoma = system: UACC-257 melanoma
M14 melanoma = system: M14 melanoma

Measured: growth

O=S(=O)(Nc1ccc(Br)cc1)c1ccc(-c2cnc(C3CC3)o2)cc1
inactive: NCI-H23 lung 40.8% | NCI-H226 lung 67.3% | NCI-H322M lung 61.9% | HOP-62 NSCLC 27.1% | NCI-H460 lung 12.8% | HOP-92 NSCLC 43% | NCI-H522 lung 11% | A549/ATCC NSCLC 40.1% | 786-0 renal 37.8% | COLO 205 colon 23.9% | DU-145 prostate 38.1% | K-562 leukemia 11.3% | MALME-3M melanoma 44.4% | MDA-MB-231 breast 35.2% | RXF 393 renal 10.4% | SF-268 CNS 39.9% | SF-295 CNS 28.9% | UACC-257 melanoma 66.1% | M14 melanoma 18.1%
active: SF-539 CNS 3.63%

O=C(O)CCCN1C(=O)CSC1=S
inactive: NCI-H23 lung 104% | NCI-H226 lung 111% | NCI-H322M lung 100% | HOP-62 NSCLC 103% | NCI-H460 lung 101% | HOP-92 NSCLC 103% | NCI-H522 lung 93.3% | A549/ATCC NSCLC 105% | 786-0 renal 102% | COLO 205 colon 120% | DU-145 prostate 107% | K-562 leukemia 103% | MALME-3M melanoma 102% | MDA-MB-231 breast 107% | RXF 393 renal 107% | SF-268 CNS 93.9% | SF-295 CNS 106% | SF-539 CNS 102% | UACC-257 melanoma 95.9% | M14 melanoma 93.3%

CC1=NC(=S)NC(c2ccccc2)/C1=C1/CC(c2ccccc2O)NN1 (centres undefined)
inactive: NCI-H23 lung 92.5% | NCI-H226 lung 97% | NCI-H322M lung 101% | HOP-62 NSCLC 92.7% | NCI-H460 lung 104% | HOP-92 NSCLC 84.5% | NCI-H522 lung 96.3% | 786-0 renal 100% | COLO 205 colon 105% | DU-145 prostate 101% | K-562 leukemia 99.4% | MALME-3M melanoma 97.9% | MDA-MB-231 breast 94.8% | RXF 393 renal 103% | SF-268 CNS 93.3% | SF-295 CNS 100% | SF-539 CNS 93.4% | UACC-257 melanoma 107% | M14 melanoma 97.3%

NCCNc1ccc([N+](=O)[O-])cc1
inactive: NCI-H23 lung 112% | NCI-H226 lung 99.5% | NCI-H322M lung 112% | HOP-62 NSCLC 104% | NCI-H460 lung 111% | HOP-92 NSCLC 98.9% | NCI-H522 lung 94.9% | A549/ATCC NSCLC 108% | 786-0 renal 99.5% | COLO 205 colon 120% | DU-145 prostate 126% | K-562 leukemia 92.4% | MALME-3M melanoma 115% | MDA-MB-231 breast 122% | RXF 393 renal 123% | SF-268 CNS 110% | SF-295 CNS 128% | SF-539 CNS 107% | UACC-257 melanoma 115% | M14 melanoma 106%

COc1ccc(Nc2nc(Nc3cc(C)[nH]n3)c3cc(OC)c(OC)cc3n2)cc1
active: NCI-H23 lung -74.7% [20 µM] | NCI-H226 lung -47.2% [20 µM] | NCI-H322M lung -100% [20 µM] | HOP-62 NSCLC -73.3% [20 µM] | NCI-H460 lung -75.9% [20 µM] | HOP-92 NSCLC -84.6% [20 µM] | NCI-H522 lung -39.1% [20 µM] | 786-0 renal -83.3% [20 µM] | COLO 205 colon -61% [20 µM] | DU-145 prostate -86.2% [20 µM] | K-562 leukemia -10.8% [20 µM] | MALME-3M melanoma -97.7% [20 µM] | MDA-MB-231 breast -94.2% [20 µM] | RXF 393 renal -94.4% [20 µM] | SF-268 CNS -66.8% [20 µM] | SF-295 CNS -94.2% [20 µM] | SF-539 CNS -97.2% [20 µM] | UACC-257 melanoma -76.8% [20 µM] | M14 melanoma -75.6% [20 µM]

COc1cc(/C=C2\C(=O)N(CCOc3cc(O)c4c(=O)cc(-c5ccccc5)oc4c3)c3ccccc32)cc(OC)c1O
inactive: NCI-H23 lung 77.6% | NCI-H226 lung 90.4% | NCI-H322M lung 90.7% | HOP-62 NSCLC 68.7% | NCI-H460 lung 66.1% | HOP-92 NSCLC 80.5% | NCI-H522 lung 60.1% | 786-0 renal 75.6% | COLO 205 colon 93.3% | DU-145 prostate 94% | K-562 leukemia 22.6% | MALME-3M melanoma 77.6% | MDA-MB-231 breast 64.2% | RXF 393 renal 85.9% | SF-268 CNS 70.6% | SF-295 CNS 86.6% | SF-539 CNS 69.9% | UACC-257 melanoma 104% | M14 melanoma 28.1%

O=C1CC2C=CCN2C=C1NC(=O)c1ccccc1 (centres undefined)
inactive: NCI-H23 lung 101% | NCI-H226 lung 102% | NCI-H322M lung 99.8% | HOP-62 NSCLC 114% | NCI-H460 lung 111% | HOP-92 NSCLC 110% | NCI-H522 lung 104% | 786-0 renal 98.5% | COLO 205 colon 102% | DU-145 prostate 103% | K-562 leukemia 92.7% | MALME-3M melanoma 93.9% | MDA-MB-231 breast 112% | RXF 393 renal 105% | SF-268 CNS 98.7% | SF-295 CNS 98% | SF-539 CNS 107% | UACC-257 melanoma 99.8% | M14 melanoma 98.8%

COc1ccc(-n2c(=O)n(-c3ccc(-c4nc5ccc(F)cc5s4)cc3)c(=O)c3cccnc32)cc1
inactive: NCI-H23 lung 89.9% | NCI-H226 lung 105% | NCI-H322M lung 102% | HOP-62 NSCLC 89.2% | NCI-H460 lung 110% | HOP-92 NSCLC 118% | NCI-H522 lung 88.8% | 786-0 renal 99.5% | COLO 205 colon 106% | DU-145 prostate 106% | K-562 leukemia 99.7% | MALME-3M melanoma 101% | MDA-MB-231 breast 97.1% | RXF 393 renal 129% | SF-268 CNS 106% | SF-295 CNS 94.5% | SF-539 CNS 107% | UACC-257 melanoma 94.7% | M14 melanoma 107%

CN(C)c1ccc(Cc2cc(-c3ccccc3)nn(C/C(=N/O)c3ccccc3)c2=O)cc1
inactive: NCI-H23 lung 57.4% | NCI-H226 lung 60.5% | NCI-H322M lung 80.4% | HOP-62 NSCLC 75.1% | NCI-H460 lung 42.6% | HOP-92 NSCLC 55.9% | NCI-H522 lung 41.2% | A549/ATCC NSCLC 30.2% | 786-0 renal 75.4% | COLO 205 colon 58.4% | DU-145 prostate 91.8% | K-562 leukemia 29.5% | MALME-3M melanoma 66.2% | MDA-MB-231 breast 54% | RXF 393 renal 61.4% | SF-268 CNS 55.8% | SF-295 CNS 45.5% | SF-539 CNS 84.3% | UACC-257 melanoma 62.8% | M14 melanoma 57%

Cc1ccc2c(n1)C[C@H](C(C)(C)O)CC[C@H]2C
inactive: NCI-H23 lung 103% | NCI-H226 lung 100% | NCI-H322M lung 98.5% | HOP-62 NSCLC 101% | NCI-H460 lung 108% | HOP-92 NSCLC 97.7% | NCI-H522 lung 94.3% | 786-0 renal 97.9% | COLO 205 colon 111% | DU-145 prostate 107% | K-562 leukemia 101% | MALME-3M melanoma 94.4% | MDA-MB-231 breast 97.1% | RXF 393 renal 114% | SF-268 CNS 101% | SF-295 CNS 93.4% | SF-539 CNS 100% | UACC-257 melanoma 104% | M14 melanoma 104%

O=c1[nH]c(CN2CCN(c3ccccc3)CC2)nc2c(Br)cc(Br)cc12
inactive: NCI-H23 lung 98.4% | NCI-H226 lung 93.4% | NCI-H322M lung 112% | HOP-62 NSCLC 101% | NCI-H460 lung 100% | HOP-92 NSCLC 131% | NCI-H522 lung 103% | 786-0 renal 103% | COLO 205 colon 104% | DU-145 prostate 114% | K-562 leukemia 97.6% | MALME-3M melanoma 109% | MDA-MB-231 breast 115% | RXF 393 renal 101% | SF-268 CNS 108% | SF-295 CNS 91.8% | SF-539 CNS 111% | UACC-257 melanoma 96.2% | M14 melanoma 113%

COc1cc(OCc2cccc(-c3ccc4c(c3)OCCO4)c2C)cc(OC)c1C=O
inactive: NCI-H23 lung 52.4% | NCI-H226 lung 32.6% | NCI-H322M lung 85.3% | HOP-62 NSCLC 73.4% | NCI-H460 lung 72.2% | HOP-92 NSCLC 79.5% | NCI-H522 lung 42.7% | 786-0 renal 67.1% | COLO 205 colon 40.8% | DU-145 prostate 77.8% | K-562 leukemia 29.9% | MALME-3M melanoma 58.9% | MDA-MB-231 breast 64.8% | RXF 393 renal 74.2% | SF-268 CNS 70.3% | SF-295 CNS 72.1% | SF-539 CNS 77.9% | UACC-257 melanoma 42.3% | M14 melanoma 59.2%

C=C1CC[C@@H]2[C@](C)(COC(C)=O)[C@H](OC(C)=O)CC[C@@]2(C)[C@@H]1CC(Nc1ccc(S(=O)(=O)Nc2nccc(C)n2)cc1)C1=CCOC1=O (some centres undefined)
active: NCI-H226 lung -12.1% | NCI-H522 lung -50.6% | COLO 205 colon 9.64% | K-562 leukemia 3.62% | MALME-3M melanoma -0.704% | RXF 393 renal -38.3% | SF-539 CNS -62.7%
inactive: NCI-H23 lung 48.4% | NCI-H322M lung 64.8% | HOP-62 NSCLC 156% | NCI-H460 lung 46.9% | HOP-92 NSCLC 71.6% | 786-0 renal 32.5% | DU-145 prostate 38.5% | MDA-MB-231 breast 13.3% | SF-268 CNS 43.2% | SF-295 CNS 78.6% | UACC-257 melanoma 48.5% | M14 melanoma 11.2%

C#Cc1c(I)n(C2OC(CO[Si](C)(C)C(C)(C)C)C3OC(C)(C)OC32)c(=O)[nH]c1=O (centres undefined)
active: HOP-92 NSCLC -80.9% | COLO 205 colon -88.2% | K-562 leukemia -35.5% | RXF 393 renal -72.3%
inactive: NCI-H23 lung 85.7% | NCI-H226 lung 98.1% | NCI-H322M lung 113% | HOP-62 NSCLC 97% | NCI-H460 lung 114% | NCI-H522 lung 101% | 786-0 renal 93.9% | DU-145 prostate 25.1% | MALME-3M melanoma 66.4% | MDA-MB-231 breast 16.1% | SF-268 CNS 100% | SF-295 CNS 120% | SF-539 CNS 92.4% | UACC-257 melanoma 64.1% | M14 melanoma 76.4%

CN(C)CCCN(CCC1CCCCC1)CCC1CCCCC1
inactive: NCI-H23 lung 66.4% | NCI-H226 lung 94.8% | NCI-H322M lung 80.1% | HOP-62 NSCLC 64.3% | HOP-92 NSCLC 28.8% | NCI-H522 lung 48.8% | 786-0 renal 56.2% | DU-145 prostate 80.9% | K-562 leukemia 26% | MDA-MB-231 breast 19.4% | RXF 393 renal 70.8% | SF-268 CNS 75.2% | SF-295 CNS 69.4% | SF-539 CNS 49.6%
active: NCI-H460 lung -2.63% | COLO 205 colon -54.4% | MALME-3M melanoma -79.4% | UACC-257 melanoma -65.3% | M14 melanoma -97.2%
